The test concerns the target T1, CRBN, Q96SW2.
T1 chain: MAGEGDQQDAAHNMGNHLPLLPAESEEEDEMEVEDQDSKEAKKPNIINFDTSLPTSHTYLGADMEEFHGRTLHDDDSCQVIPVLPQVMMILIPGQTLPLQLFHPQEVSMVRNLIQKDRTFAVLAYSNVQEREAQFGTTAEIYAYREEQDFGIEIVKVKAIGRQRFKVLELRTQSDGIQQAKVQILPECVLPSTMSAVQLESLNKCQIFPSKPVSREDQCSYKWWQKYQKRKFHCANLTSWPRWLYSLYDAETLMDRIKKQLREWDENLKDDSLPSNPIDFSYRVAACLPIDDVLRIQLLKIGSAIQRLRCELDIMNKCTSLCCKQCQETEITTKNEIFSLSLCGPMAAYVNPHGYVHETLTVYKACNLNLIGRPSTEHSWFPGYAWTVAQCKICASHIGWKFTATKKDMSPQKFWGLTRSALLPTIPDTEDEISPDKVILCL
The experiment in a line: log2 fold change of degron read counts, EGFP-low vs EGFP+ sorted cells (limma voom), compound-induced degradation; higher = more compound-induced degradation of the degron-EGFP fusion; degrons are variants of IKZF1/3 zinc finger 2; compound dose not given here. To be noted: Jurkat, 18 h.

Where [1] appears, read: compound: compound 19 (5-tert-butyl-thalidomide).
Where [2] appears, read: compound: compound 22 (5-morpholino-thalidomide).
The mark [3] stands for this setting: compound: compound 33 (diphenyl IMiD analogue).

The full ranking holds about 8,300 sequences; the median of “log2 fold change of degron read counts, EGFP-low vs EGFP+ sorted cells (limma voom), compound-induced degradation” is about -1.1, and the highest 2% start at about 3.2. The entries come from a sample that favours the highest values as a whole.
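Further: pooled lentiviral library of zinc finger degron-EGFP fusions in mCherry-positive Jurkat cells, FACS-sorted after compound exposure, with degron abundance counted by next-generation sequencing.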

B1: 46F_47G_49P_50I_52G_53H_54W_55F_67L_, Q9UKT9 (peptide)
chain: FGCPICGHWFTQKGNLLRHIKL
For B1, the “log2 fold change of degron read counts” value under setting [1] is -1.35, the “log2 fold change of degron read counts” value under setting [2] was -2.19, the “log2 fold change of degron read counts” value under setting [3] was -1.6 and the “log2 fold change of degron read counts” value (compound: thalidomide) is -1.77.

B2: 46F_47Y_49E_50V_52G_53A_54N_55F_67L_, Q9UKT9 (peptide)
chain: FYCEVCGANFTQKGNLLRHIKL
For B2, the “log2 fold change of degron read counts” value under setting [1] is 3.26, the “log2 fold change of degron read counts” value under setting [2] came out at 3.88, the “log2 fold change of degron read counts” value under setting [3] stood at 2.56 and the “log2 fold change of degron read counts” value (compound: thalidomide) is 1.5.

B3: 46F_47E_49E_50V_52G_53A_54N_55F_67L_, Q9UKT9 (peptide)
chain: FECEVCGANFTQKGNLLRHIKL
As to B3, the “log2 fold change of degron read counts” value under setting [1] was -0.492, the “log2 fold change of degron read counts” value under setting [2] is -1.03, the “log2 fold change of degron read counts” value under setting [3] stood at 2.04 and the “log2 fold change of degron read counts” value (compound: thalidomide) stood at 2.31.

B4: 46F_47W_49E_50V_52G_53A_54N_55F_67L_, Q9UKT9 (peptide)
chain: FWCEVCGANFTQKGNLLRHIKL
Take B4: the “log2 fold change of degron read counts” value is, setting by setting: under setting [1], 3.33; under setting [2], 3.86; under setting [3], 2.16; (compound: thalidomide) 1.61.

B5: 46F_47T_49E_50V_52G_53A_54N_55F_67L_, Q9UKT9 (peptide)
chain: FTCEVCGANFTQKGNLLRHIKL
With B5, the “log2 fold change of degron read counts” value is -0.297 under setting [1], 1.72 under setting [2], 1.21 under setting [3] and 2.03 (compound: thalidomide).

B6: 46F_47M_49E_50V_52G_53A_54N_55F_67L_, Q9UKT9 (peptide)
chain: FMCEVCGANFTQKGNLLRHIKL
Consider B6, for which the “log2 fold change of degron read counts” value reads like this: under setting [1], -0.728; under setting [2], 0.197; under setting [3], 2.72; (compound: thalidomide) 1.11.

B7: 46F_47L_49E_50V_52G_53A_54N_55F_67L_, Q9UKT9 (peptide)
chain: FLCEVCGANFTQKGNLLRHIKL
In the case of B7, the “log2 fold change of degron read counts” value under setting [1] was -0.0798, the “log2 fold change of degron read counts” value under setting [2] is -0.418, the “log2 fold change of degron read counts” value under setting [3] was found to be 0.939 and the “log2 fold change of degron read counts” value (compound: thalidomide) came to 1.25.

B8: 46F_47H_49E_50V_52G_53A_54N_55F_67L_, Q9UKT9 (peptide)
chain: FHCEVCGANFTQKGNLLRHIKL
On to B8, for which the “log2 fold change of degron read counts” value under setting [1] came out at 0.846, the “log2 fold change of degron read counts” value under setting [2] came out at 0.806, the “log2 fold change of degron read counts” value under setting [3] is -0.028 and the “log2 fold change of degron read counts” value (compound: thalidomide) is -0.545.

B9: 46F_47Q_49E_50V_52G_53A_54N_55F_67L_, Q9UKT9 (peptide)
chain: FQCEVCGANFTQKGNLLRHIKL
Regarding B9, the “log2 fold change of degron read counts” value came to 0.104 under setting [1], 1.29 under setting [2], 1.34 under setting [3] and 3.56 (compound: thalidomide).

B10: 46F_47F_49E_50V_52G_53A_54N_55F_67L_, Q9UKT9 (peptide)
chain: FFCEVCGANFTQKGNLLRHIKL
As to B10, the “log2 fold change of degron read counts” value reads like this: under setting [1], 2.83; under setting [2], 3.44; under setting [3], 1.84; (compound: thalidomide) 1.47.

B11: 46F_47I_49E_50V_52G_53A_54N_55F_67L_, Q9UKT9 (peptide)
chain: FICEVCGANFTQKGNLLRHIKL
Regarding B11, the “log2 fold change of degron read counts” value was -0.804 under setting [1], 2.54 under setting [2], 2.03 under setting [3] and 2.44 (compound: thalidomide).

B12: 46F_47V_49E_50V_52G_53A_54N_55F_67L_, Q9UKT9 (peptide)
chain: FVCEVCGANFTQKGNLLRHIKL
B12: the “log2 fold change of degron read counts” value by setting is: under setting [1], -0.0108; under setting [2], 2.6; under setting [3], 2.09; (compound: thalidomide) 2.74.

B13: 46F_47N_49E_50V_52G_53A_54N_55F_67L_, Q9UKT9 (peptide)
chain: FNCEVCGANFTQKGNLLRHIKL
Regarding B13, the “log2 fold change of degron read counts” value is 2.09 under setting [1], 0.096 under setting [2], -0.251 under setting [3] and -0.321 (compound: thalidomide).

B14: 46F_47H_49N_50I_52G_53A_54H_55F_67L_, Q9UKT9 (peptide)
chain: FHCNICGAHFTQKGNLLRHIKL
B14: the “log2 fold change of degron read counts” value is 0.23 under setting [1], -0.286 under setting [2], -0.308 under setting [3] and -1.49 (compound: thalidomide).

B15: 46F_47G_49P_50I_52G_53H_54Q_55F_67L_, Q9UKT9 (peptide)
chain: FGCPICGHQFTQKGNLLRHIKL
In the case of B15, the “log2 fold change of degron read counts” value is, setting by setting: under setting [1], -1.23; under setting [2], -2.85; under setting [3], -2.17; (compound: thalidomide) -2.38.

B16: 46F_47V_49E_50V_52G_53A_54W_55F_67L_, Q9UKT9 (peptide)
chain: FVCEVCGAWFTQKGNLLRHIKL
As for B16, the “log2 fold change of degron read counts” value reads like this: under setting [1], -1.7; under setting [2], -0.89; under setting [3], 0.622; (compound: thalidomide) 0.0931.

B17: 46F_47L_49D_50Q_52G_53A_54M_55F_67L_, Q9UKT9 (peptide)
chain: FLCDQCGAMFTQKGNLLRHIKL
Regarding B17, the “log2 fold change of degron read counts” value was -3.11 under setting [1], -2.68 under setting [2], -1.79 under setting [3] and -2.7 (compound: thalidomide).

B18: 46F_47I_49N_50Q_52G_53R_54A_55F_67L_, Q9UKT9 (peptide)
chain: FICNQCGRAFTQKGNLLRHIKL
Consider B18, for which the “log2 fold change of degron read counts” value is, setting by setting: under setting [1], -2.99; under setting [2], -3.18; under setting [3], -3.02; (compound: thalidomide) -2.57.

B19: 46F_47G_49N_50Q_52G_53A_54H_55F_67L_, Q9UKT9 (peptide)
chain: FGCNQCGAHFTQKGNLLRHIKL
For B19, the “log2 fold change of degron read counts” value under setting [1] is -2.35, the “log2 fold change of degron read counts” value under setting [2] was -2.82, the “log2 fold change of degron read counts” value under setting [3] is -1.79 and the “log2 fold change of degron read counts” value (compound: thalidomide) was -2.17.

B20: 46F_47R_49E_50I_52G_53H_54Q_55F_67L_, Q9UKT9 (peptide)
chain: FRCEICGHQFTQKGNLLRHIKL
As for B20, the “log2 fold change of degron read counts” value by setting is: under setting [1], -3.28; under setting [2], -3.74; under setting [3], -2.48; (compound: thalidomide) -2.14.

B21: 46F_47Q_49D_50V_52G_53A_54C_55F_67L_, Q9UKT9 (peptide)
chain: FQCDVCGACFTQKGNLLRHIKL
Consider B21, for which the “log2 fold change of degron read counts” value is, setting by setting: under setting [1], -1.14; under setting [2], 1.47; under setting [3], 0.493; (compound: thalidomide) 3.01.

B22: 46F_47L_49S_50V_52G_53H_54L_55F_67L_, Q9UKT9 (peptide)
chain: FLCSVCGHLFTQKGNLLRHIKL
For B22, the “log2 fold change of degron read counts” value is, setting by setting: under setting [1], -2.16; under setting [2], -2.42; under setting [3], -2.1; (compound: thalidomide) -2.

B23: 46L_47N_49P_50I_52G_53F_54Q_55C_67L_, Q9UKT9 (peptide)
chain: LNCPICGFQCTQKGNLLRHIKL
With B23, the “log2 fold change of degron read counts” value runs as follows: under setting [1], 1.88; under setting [2], 1.12; under setting [3], 0.537; (compound: thalidomide) 1.19.

B24: 46L_47M_49P_50I_52G_53F_54Q_55C_67L_, Q9UKT9 (peptide)
chain: LMCPICGFQCTQKGNLLRHIKL
Turning to B24, the “log2 fold change of degron read counts” value came out at 0.282 under setting [1], 1.65 under setting [2], 2.68 under setting [3] and 2.37 (compound: thalidomide).

B25: 46L_47Q_49P_50I_52G_53F_54Q_55C_67L_, Q9UKT9 (peptide)
chain: LQCPICGFQCTQKGNLLRHIKL
Turning to B25, the “log2 fold change of degron read counts” value stood at 1.01 under setting [1], 1.71 under setting [2], 1.77 under setting [3] and 3.45 (compound: thalidomide).

B26: 46L_47C_49P_50I_52G_53F_54Q_55C_67L_, Q9UKT9 (peptide)
chain: LCCPICGFQCTQKGNLLRHIKL
With B26, the “log2 fold change of degron read counts” value worked out at 2.04 under setting [1], 2.42 under setting [2], 2.76 under setting [3] and 2.48 (compound: thalidomide).

B27: 46L_47R_49P_50I_52G_53F_54Q_55C_67L_, Q9UKT9 (peptide)
chain: LRCPICGFQCTQKGNLLRHIKL
For B27, the “log2 fold change of degron read counts” value by setting is: under setting [1], 0.722; under setting [2], 0.186; under setting [3], 1.12; (compound: thalidomide) 1.62.

B28: 46L_47Y_49P_50I_52G_53F_54Q_55C_67L_, Q9UKT9 (peptide)
chain: LYCPICGFQCTQKGNLLRHIKL
In the case of B28, the “log2 fold change of degron read counts” value runs as follows: under setting [1], 3.45; under setting [2], 3.56; under setting [3], 2.59; (compound: thalidomide) 1.87.

B29: 46L_47F_49P_50I_52G_53F_54Q_55C_67L_, Q9UKT9 (peptide)
chain: LFCPICGFQCTQKGNLLRHIKL
In the case of B29, the “log2 fold change of degron read counts” value runs as follows: under setting [1], 3.36; under setting [2], 3.29; under setting [3], 2.33; (compound: thalidomide) 2.04.

B30: 46L_47D_49P_50I_52G_53F_54Q_55C_67L_, Q9UKT9 (peptide)
chain: LDCPICGFQCTQKGNLLRHIKL
As to B30, the “log2 fold change of degron read counts” value was determined as 0.742 under setting [1], 0.239 under setting [2], 0.58 under setting [3] and 1.8 (compound: thalidomide).

B31: 46L_47I_49P_50I_52G_53F_54Q_55C_67L_, Q9UKT9 (peptide)
chain: LICPICGFQCTQKGNLLRHIKL
On to B31, for which the “log2 fold change of degron read counts” value was 0.317 under setting [1], 2.57 under setting [2], 2.11 under setting [3] and 2.94 (compound: thalidomide).

B32: 46L_47K_49P_50I_52G_53F_54Q_55C_67L_, Q9UKT9 (peptide)
chain: LKCPICGFQCTQKGNLLRHIKL
Regarding B32, the “log2 fold change of degron read counts” value is -0.0362 under setting [1], -1.47 under setting [2], -1.46 under setting [3] and 0.648 (compound: thalidomide).

B33: 46L_47W_49P_50I_52G_53F_54Q_55C_67L_, Q9UKT9 (peptide)
chain: LWCPICGFQCTQKGNLLRHIKL
Consider B33, for which the “log2 fold change of degron read counts” value was found to be 3.21 under setting [1], 3.52 under setting [2], 2.81 under setting [3] and 1.97 (compound: thalidomide).

B34: 46L_47T_49P_50I_52G_53F_54Q_55C_67L_, Q9UKT9 (peptide)
chain: LTCPICGFQCTQKGNLLRHIKL
As for B34, the “log2 fold change of degron read counts” value under setting [1] amounted to 0.773, the “log2 fold change of degron read counts” value under setting [2] turned out to be 2.5, the “log2 fold change of degron read counts” value under setting [3] was found to be 2.25 and the “log2 fold change of degron read counts” value (compound: thalidomide) was 2.88.
